High-throughput results (PubChem BioAssay)
Compounds with a hit are over-represented: about 4.3% of the library has one in this group of screens.
CHOP inh = inhibitors of CHOP promoter induction, primary screen, cell-based, unfolded protein response, luciferase reporter | CHO-K1 CHOP-promoter luciferase, tunicamycin-induced, 15-18 h | inhibition, % at 10 µM | hit rate 3.8% among 220,000 | AID 2732, 2010;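 active = compounds that reduced the stress-induced luciferase reporter signal by more than about 70% of percent inhibition, limit read from the data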;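 note: 0% = tunicamycin plus vehicle and 100% = wells without tunicamycin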
CF NFkB block = inhibitors of PAF-induced NF-kB signaling, primary screen, cell-based, GFP fluorescence, uHTS; hit rate 0.86% among 360,000; KKLEB NF-kB-GFP reporter, GFP fluorescence overnight; inhibition, % at 5 µM; AID 588850, 2011;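 active = at least 50% inhibition at 5 µM, scaled per plate between neutral and stimulator controls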;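 note: PAF is a Pseudomonas aeruginosa culture filtrate used as stimulus; plate controls were PAF-stimulated DMSO wells for no effect and unstimulated DMSO wells for full effect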
KKLEB cytotox = cytotoxicity in KKLEB CF airway cells, primary screen, cytotoxicity control for CF NF-kB inhibitor project, cell-based, uHTS, fluorescence assay plates | KKLEB CF airway cells viability, ATPlite luminescence, overnight; hits give low values; cells stimulated with P. aeruginosa culture filtrate | activity change (cytotoxicity), % at 5 µM | hit rate 0.36% among 360,000;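 active = corrected activity change at or below -50% at 5 µM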
HIF-2a inh = HIF-2a reporter inhibitors, primary screen, luminescence, 786-0 RCC cells. 786-0 RCC cells HIF-2a reporter, luciferase luminescence, overnight. inhibition, % at 18.8 µM. AID 624352, 2012. hit rate 0.72% among 360,000;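 active = inhibition of the luminescence signal of 40% or more relative to plate controls, in a single-dose primary screen at 18.75 µM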
TRPM1 prom inh = inhibitors of MITF-dependent TRPM1 promoter reporter, primary screen, cell-based, SK-MEL-5, single point, luciferase; inhibition, % at 12.5 µM; AID 488899, 2010; hit rate 0.83% among 330,000; SK-MEL-5 TRPM1 promoter luciferase, 24 h;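 active = mean inhibition across replicates of 60% or more, whatever share of single replicates reaches that level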
Peg3 promoter = Peg3 promoter-driven luciferase inhibitors, primary screen, cell-based, HeLa, luciferase luminescence; inhibition, % at 20 µM; hit rate 1.7% among 360,000; HeLa PEG-Prom luciferase reporter, overnight;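 active = inhibition of at least 50% at 20 µM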
An asterisk follows results filed as active.

Results for CCOc1ccc(NC(=O)CCCc2cc(-c3ccc(OCC)cc3)on2)cc1 ?
CHOP inh: 83*; CF NFkB block: -11; KKLEB cytotox: -15; HIF-2a inh: 4; TRPM1 prom inh: 22; Peg3 promoter: -11

Results for COc1ccc(Cl)c2c1[nH]c1nc(SCc3cccnc3)nnc12 ?
CHOP inh: 86*; CF NFkB block: 23; KKLEB cytotox: -10; HIF-2a inh: 8; TRPM1 prom inh: -20; Peg3 promoter: 3

Results for CN(C)CC/C=C1\c2ccccc2Sc2cc(F)c(Cl)cc21 ?
CF NFkB block: 12; KKLEB cytotox: 5; HIF-2a inh: 13; TRPM1 prom inh: -79; Peg3 promoter: 62*

What do the screens show for `CCOC(=O)CSc1nnc(NC(=O)c2ccc3c(c2)OCO3)s1`?
CF NFkB block: -9; KKLEB cytotox: 23; HIF-2a inh: 54*; TRPM1 prom inh: 5; Peg3 promoter: 33

What do the screens show for `COc1ccc(Nc2cccccc2=O)cc1`?
CHOP inh: 5; CF NFkB block: 17; KKLEB cytotox: 10; HIF-2a inh: -79; TRPM1 prom inh: -55; Peg3 promoter: -123

What do the screens show for `Cc1cc(C)cc(NC(=O)Nc2ccc3c(c2)N(C)C(=O)CS3)c1`?
CHOP inh: 87*; CF NFkB block: 24; KKLEB cytotox: 1; HIF-2a inh: -49; TRPM1 prom inh: -3; Peg3 promoter: 25

Results for CCC(C(=O)OCC(=O)NC(=O)NC(C)(C)C)c1ccccc1 (configuration not stated) ?
CHOP inh: 76*; CF NFkB block: 6; KKLEB cytotox: 5; HIF-2a inh: 8; TRPM1 prom inh: 7; Peg3 promoter: 0

Results for COC(=O)C1CN(C(=O)C(C)Oc2ccccc2Cl)c2ccccc2O1 (configuration not stated) ?
CF NFkB block: 21; KKLEB cytotox: -8; HIF-2a inh: 13; TRPM1 prom inh: 19; Peg3 promoter: 11

What do the screens show for `COc1ccc(NC(=O)Cn2cnc3c(oc4nc5c(cc43)COC(C)(C)C5)c2=O)cc1`?
CHOP inh: 4; CF NFkB block: -14; KKLEB cytotox: 18; HIF-2a inh: -6; TRPM1 prom inh: 10; Peg3 promoter: -11

How did CC(=O)c1cccc(NC(=O)Nc2ccc3c(c2)N(C)C(=O)CS3)c1 do in these assays?
CHOP inh: 32; CF NFkB block: 61*; KKLEB cytotox: -15; HIF-2a inh: -55; TRPM1 prom inh: -5; Peg3 promoter: 29

What do the screens show for `Cn1nc(-c2ccc(C(=O)Nc3cccnc3)cc2)c2ccccc2c1=O`?
CHOP inh: 20; CF NFkB block: 8; KKLEB cytotox: -4; HIF-2a inh: 1; TRPM1 prom inh: -8; Peg3 promoter: 2

Results for Cc1nc2ccccc2c(=O)[nH]1 ?
CHOP inh: -9; CF NFkB block: -2; KKLEB cytotox: 7; HIF-2a inh: 23; TRPM1 prom inh: -2; Peg3 promoter: -8

What do the screens show for `O=C(Nc1nc2c(F)cc(F)cc2s1)c1ccccn1`?
CHOP inh: 79*; CF NFkB block: -28; KKLEB cytotox: -21; HIF-2a inh: -144; TRPM1 prom inh: 65*; Peg3 promoter: 75*

What do the screens show for `CCOC(=O)c1c(C)n(C)c2cc(-c3ccc(F)cc3)c(O)cc12`?
CHOP inh: 79*; CF NFkB block: -5; KKLEB cytotox: 24; HIF-2a inh: 0; TRPM1 prom inh: -2; Peg3 promoter: -7

Results for CC(=O)NS(=O)(=O)c1ccc(NC(=O)[C@@H]2CCCN2S(=O)(=O)c2ccc(Cl)cc2)cc1 ?
CF NFkB block: 15; KKLEB cytotox: 14; HIF-2a inh: 10; TRPM1 prom inh: -6; Peg3 promoter: 10

What do the screens show for `COc1ccc(-c2nc(NC(=O)c3ccc(OCC(=O)N4CCOCC4)c(OC)c3)sc2C)cc1`?
CHOP inh: -7; CF NFkB block: -31; KKLEB cytotox: 5; HIF-2a inh: 8; TRPM1 prom inh: 7; Peg3 promoter: 66*

How did O=C(CSc1nc2sc3c(c2c(=O)n1-c1ccccc1)CCCC3)NCc1ccco1 do in these assays?
CHOP inh: 84*; CF NFkB block: 47; KKLEB cytotox: -28; HIF-2a inh: -20; TRPM1 prom inh: 33; Peg3 promoter: 18

Results for COc1cc(/C=N\NC(=O)CC#N)ccc1OC/C=C/c1ccccc1 ?
CF NFkB block: -27; KKLEB cytotox: 1; HIF-2a inh: 1; TRPM1 prom inh: 13; Peg3 promoter: 10

How did COC1=C(N)C(=O)c2nc(C)ccc2C1=O do in these assays?
CF NFkB block: 57*; KKLEB cytotox: 3; HIF-2a inh: 1; TRPM1 prom inh: 113*; Peg3 promoter: 34

Results for CCOC(=O)c1sc(N(Cc2ccccc2)C(=O)CCl)nc1C ?
CF NFkB block: 65*; KKLEB cytotox: -40; HIF-2a inh: -46; TRPM1 prom inh: 12; Peg3 promoter: 63*

How did Cc1ccc(Cl)cc1NC(=S)N/N=C/c1cccc2ccccc12 do in these assays?
CHOP inh: -36; CF NFkB block: -5; KKLEB cytotox: 2; HIF-2a inh: -26; TRPM1 prom inh: 9; Peg3 promoter: 3

What do the screens show for `O=c1oc2cc(Oc3c([N+](=O)[O-])cc(C(F)(F)F)cc3[N+](=O)[O-])ccc2c2c1CCCC2`?
CHOP inh: 95*; CF NFkB block: 23; KKLEB cytotox: 7; HIF-2a inh: -12; TRPM1 prom inh: 3; Peg3 promoter: 27

How did COc1ccccc1/C=C/C=N/n1c(-c2ccc(F)cc2)n[nH]c1=S do in these assays?
CHOP inh: -27; CF NFkB block: -13; KKLEB cytotox: 5; HIF-2a inh: -6; Peg3 promoter: 10

How did CCc1cc2c(=O)n(C(C)C(=O)OC3CCCCC3)cnc2s1 (configuration not stated) do in these assays?
CHOP inh: 72*; CF NFkB block: 1; KKLEB cytotox: -8; HIF-2a inh: -197; TRPM1 prom inh: -96; Peg3 promoter: -202

How did O=S(=O)(NCCSc1ccccc1)c1ccc(F)cc1 do in these assays?
CHOP inh: 91*; CF NFkB block: 12; KKLEB cytotox: -5; HIF-2a inh: 1; TRPM1 prom inh: -16; Peg3 promoter: 0

Results for CC(=O)N1c2ccc(S(=O)(=O)N3CCCC3)cc2CC1C(=O)NCc1ccc(N(C)C)cc1 (configuration not stated) ?
CF NFkB block: 9; KKLEB cytotox: 0; HIF-2a inh: 0; TRPM1 prom inh: -2; Peg3 promoter: 3
